# In the library only some 1.7% were active in any assay of this set; here they are far more common.
# GLP-1R inv ag: qHTS of GLP-1 Receptor Inverse Agonists (Inhibition Mode) | Glucagon-like peptide 1 receptor (Homo sapiens), P43220 | HEK293 GLP-1R CRE-luciferase, luminescence, 24 h; GLP-1R form is constitutively active | Potency, µM (top dose mostly 38.3 µM), inactives show at the highest dose activity change, negative = inhibition, hits mostly inhibitors | 1.6% of 410,000 active; also: % is scaled to controls: 0 for no effect and ±100 for the full control effect; nearly all actives have a fitted effect of over 55% in size
#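 Seeding at 200 cells/uL, 12 h culture, 24 hr compound treatment, then luciferase reagent and a luminescence read; cells are HEK293 stably expressing a constitutively active GLP-1R plus cAMP-responsive luciferase.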
# GLP1R cytotox: qHTS of GLP-1 Receptor Inverse Agonists: Cytotox Screen; HEK293 cAMP-luciferase reporter cells, luminescence, 24 h; Potency, µM (titrated, usually from 38.3 µM), for the others: top-dose activity change, negative = inhibition, hits mostly inhibitors; 0.13% of 410,000 active;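 also: loss of luciferase light is scored as toxicity; % is scaled to controls: 0 for no effect and ±100 for the full control effect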
#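 Compound-treated cells are incubated 24 hr at 37 deg C under 5% CO2 after a 12 hour attachment period, then luciferase detection reagent is added and luminescence is measured following 12 min at room temperature; lowered signal indicates toxicity.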
# GLP-1R agonist: qHTS of GLP-1 Receptor Agonists. 0.007% of 380,000 active. Potency, µM (doses to about 45.6 µM), for inactives: at the top dose activation, most hits filed as activators. AID 624172, 2012. Glucagon-like peptide 1 receptor (Homo sapiens), P43220. HEK293 GLP-1R CRE-luciferase, luminescence, 4-6 h; cells express a hypersensitive GLP-1R form; also: % of control where 0% means no effect
# PTHR1 ag: qHTS for PTHR1 Agonists: Primary Screen; Parathyroid hormone/parathyroid hormone-related peptide receptor (Homo sapiens), Q03431; 0.075% of 410,000 active; Potency, µM (titrated, usually from 115 µM), for the others: at the top dose activation, hits mostly activators; HEK293 GP2 PTHR1 cells, GloSensor cAMP luminescence, 1 h; also: nearly all actives have a fitted effect of over 55% in size
#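 HEK-293-derived GP2 cells expressing PTHR1 and a GloSensor cAMP reporter, 3,000/well, plated overnight, given luciferin plus IBMX (each 0.5 mM as added) for 1 h at 37 °C, then compound for 1 h at 37 °C. Luminescence was read after 15 min at room temperature.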
# An asterisk follows results filed as active; i = inactive; ? = inconclusive; . = no result given; [ ] = remark or other dose. Calls follow the shape of the dose curve; as a rule, active = well fitted curve in the direction sought with a large enough effect; inconclusive = small, poorly fitted or top-dose-only effect, or another doubt; inactive = no such curve, though single readings can be large; an effect the other way counts as inactive or inconclusive. Potency is read from the fitted curve at half-maximal effect.
SMILES,GLP-1R inv ag,GLP1R cytotox,GLP-1R agonist,PTHR1 ag
C=CCOc1c(Br)cc(CNc2ccc(NC(=O)CCC)cc2)cc1OCC,8.9µM*,-12%,-2%,-4%[57.5 µM]
NC(=S)N/N=C1\CC(c2ccc3c(c2)OCCCO3)Oc2ccc(F)cc21 (stereo not given),13µM*,?,24%,-21%
CCn1cc2nc(SCc3cccc(C(F)(F)F)c3)n(CCc3ccccc3)c(=O)c2n1,?,3%,.,-3%
Cc1ccc(C)c(N2CCN(C(=O)c3ccc4c(=O)n5c(nc4c3)CCCCC5)CC2)c1,1.8µM*,-11%,-4%,-82%
CCOc1cc(CNc2ccc(N3CCOCC3)cc2)cc(Br)c1OCC,?,3%,12%,-22%
CCC1CN(C(=O)N2CCC(C(=O)NCCc3ccc(OC)cc3OC)CC2)c2cc(C)ccc2O1 (stereo not given),-16%,-18%,.,-81%
Cc1ccc(Sc2c(C)nn(C(C)(C)C)c2OC(=O)C(C)(C)C)cc1,-12%,1%,.,-5%
CC#CCC(C)[C@H](O)/C=C/C1[C@H](O)C[C@@H]2C/C(=C\CCCC(=O)O)C[C@H]12 (stereo not given in full),.,.,-4%,.
CCOC(=O)N1CCN(Cc2nc(Cc3cccc(F)c3)no2)CC1,2%,-9%,7%,0%
COc1cccc(CN(Cc2ccco2)C(c2ccc(F)cc2)c2nnnn2C(C)(C)C)c1 (stereo not given),10µM*,3%,-28%,-13%[57.5 µM]
C#CCN(C[C@@H]1[C@@H](OC(=O)Nc2cccs2)[C@@H](OC(=O)Nc2cccs2)Cn2c(=O)ccc(=O)n21)S(=O)(=O)c1ccc(C)cc1,2.8µM*,?,-8%,-54%
COC(=O)c1cccc(C23CC4(C2)[C@H](CN(C)[C@@H]4c2ccccc2)C3c2ccc(C(F)(F)F)cc2)c1 (stereo not given in full),-27%,9%,-3%,i
CSc1ccc(S(=O)(=O)N2c3ccccc3CC2C)cc1 (stereo not given),5µM*,-7%,-4%,-62%
COc1ccc(NC(=O)c2nc(SC)ncc2Cl)cc1,-14%,-10%,-2%,13%
CC(C)(C)c1ccc(C(=O)NCC(c2cccs2)S(=O)(=O)c2ccc(F)cc2)cc1 (stereo not given),4.5µM*,-2%,.,-9%
CCCCCCN1C[C@@H](n2cc(COC(=O)c3ccccc3)nn2)[C@H](O)C[C@@H]1c1ccc(OC)cc1,14µM*,-23%,-3%,-28%
O=c1c2cnn(-c3ccccc3)c2nc(-c2cccs2)n1-c1ccc(Cl)cc1,3%,-3%,3%,-85%[57.5 µM]
O=C(CC1C(=O)NCCN1C(=O)c1ccc(Cl)cc1)Nc1ccc(F)cc1 (stereo not given),-2%,1%,-11%,i
O=C(O)CSc1cccc[n+]1[O-],-5%,-2%,-12%,i
COc1ccc(CN2CCN(Cc3nc4ccccc4s3)CC2CCO)c(C)c1C (stereo not given),7.9µM*,?,7%,-50%
CC(=O)CSc1nnc2c3ccccc3nc(C(C)(C)C)n12,9%,-1%,12%,-18%
COc1ccc(N2CCN(C(=O)c3cc(-c4ccc(F)cc4)[nH]c3C)CC2)cc1,10µM*,-8%,7%,-30%
OCCN(CCO)c1cc2c3ccccc3ccc2c2ccccc12,10µM*,-3%,13%,-10%
Cc1ccccc1C(=O)Nc1ccnn1C1CCN(Cc2c(C)n(C)c3ccccc23)CC1,11µM*,-21%,13%,i
COc1cc(OC)cc(C(=O)NCCOC23CC4CC(CC(C4)C2)C3)c1,10µM*,1%,6%,i
SMILES,GLP-1R inv ag,GLP1R cytotox,GLP-1R agonist,PTHR1 ag
c1ccc(COc2cccc(CNn3cnnc3)c2)cc1,3%,4%,-4%,i
COc1ccc(N(Cc2ccccc2)C(=O)c2nc(SC)ncc2Cl)cc1,11µM*,4%,.,-7%
O=C(NC(=S)NC1CCCCC1)c1ccccc1,?,?,1%,-8%
COc1ccc(-c2nc3ccccc3c(C(=O)Nc3ccc(S(=O)(=O)Nc4cc(C)on4)cc3)c2C)cc1,5µM*,6%,-5%,-4%
COc1ccc(C2(c3ccc(OC)cc3)NC(=O)N(CC(=O)N(C)C3CCC(C)CC3)C2=O)cc1 (stereo not given),?,-11%,-7%,i
O=C(O)c1cccc(COc2ccc3c(c2)CCC3)c1,?,1%,-6%,-52%

# High-throughput results deposited in PubChem BioAssay by National Center for Advancing Translational Sciences (NCATS).
